Data as given in PubChem BioAssay (NCI).
The panel holds about 83,000 compounds, 20% with a hit somewhere; the sample as a whole holds those more often.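 Each cell line was grown in a 96-well plate and treated with one concentration of compound for 48 hours. Values below 10 were considered active.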 Active and inactive are the calls of the source.

system: IGROV1 ovarian; assay: NCI-60 one-dose screen, 48 h (100 = growth as untreated, 0 = no growth, -100 = all killed); details: 10 µM

Compound	growth
O=C(c1ccccc1)C1CCC1	114% (inactive)
C/C(=N\NC(=O)c1ccccc1N)c1ccccc1O	36.3% (inactive)
COC(=O)c1cccnc1	91.9% (inactive)
CN(C)c1ccc(CNC(C(=O)c2ccccc2)c2ccccc2)cc1 (configuration not stated)	98.2% (inactive)
CCCCCC(C)(CC(=O)O)CC(=O)O	110% (inactive)
COC(=O)Nc1nc2ccc(C(=O)c3cccs3)cc2[nH]1	39.1% (inactive)
N#CC1(Nc2ccc3c4c(cccc24)CC3)CCCCC1	88.3% (inactive)
O=C(CS)Nc1ccc2ccccc2c1	107% (inactive)
CCOC(=O)C/C(C)=N\O	101% (inactive)
CC(O)COc1ccc(-c2ccccc2)cc1 (configuration not stated)	115% (inactive)
CC(=O)c1cc2c(cc1F)C(C)(C)CCC2(C)C	101% (inactive)
C[C@]12CC[C@@H]3c4ccc(OCC(=O)O)cc4CC[C@H]3[C@@H]1CCC2=O	107% (inactive)
O=C(c1ccc(O)cc1)c1ccc(O)cc1	108% (inactive)
CC[N+](C)(CC)CCO	104% (inactive)
CC(=O)OC1CC2C(C)(C)OC3CC(=O)OCC32C2CCC3(C)C(=CCC3c3ccoc3)C12C (configuration not stated)	58.2% (inactive)
N#CCCN(CCCN1CCOCC1)CN1C(=O)c2ccccc2C1=O	102% (inactive)

system: OVCAR-3 ovarian; assay: as above; details: 10 µM

Compound	growth
Nc1nc(N)c2cc(S(=O)(=O)c3cccc(C(F)(F)F)c3)ccc2n1	79.2% (inactive)
CCC(O)CC(CC)CO (configuration not stated)	130% (inactive)
COc1ccc(OC)c(/C=C2\CCc3ccccc3C2=O)c1	9.47% (active)
C/C(=N/NC(N)=O)c1ccco1	104% (inactive)
Cc1ccc(CCCC(=O)O)c(C)c1	108% (inactive)
CC(=O)OCC1OC(OC2=C(CC=C(C)C)C(=O)c3ccccc3C2=O)C(OC(C)=O)C(OC(C)=O)C1OC(C)=O (configuration not stated)	-33.1% (active)
C=CC(O)CCC (configuration not stated)	113% (inactive)
COc1cc(C(=O)NC(=S)Nc2ccc3ccccc3c2)cc(OC)c1OC	107% (inactive)
CCN1C(=O)/C(=C/C=C/N(C)c2ccccc2)SC1=S	81.4% (inactive)
O=[N+]([O-])c1cccc(C(F)(F)F)c1	117% (inactive)
CCOc1ccc(/C=N/N=C(N)N)cc1OCC	107% (inactive)
CCc1ccc(/C(C#N)=C/C=C/c2ccccc2)cc1	-11.2% (active)
COC(=O)c1ccc(NC(=O)CCl)cc1	82.4% (inactive)
COCCCC/C(=N\OCCN)c1ccc(C(F)(F)F)cc1	105% (inactive)
O=[N+]([O-])c1cccc2nsnc12	107% (inactive)
CC(=O)c1ccc(C(C)(C)C)cc1	103% (inactive)

Compound	growth
CC1(C(N)=O)CCC(C(=O)O)C1(C)C (configuration not stated)	119% (inactive)
Cc1ccc(/C(C#N)=C/c2ccc3c(c2)OCO3)cc1	73.8% (inactive)
O=C(c1ccccc1)C1CCC1	108% (inactive)
C/C(=N\NC(=O)c1ccccc1N)c1ccccc1O	12.4% (inactive)
COC(=O)c1cccnc1	106% (inactive)
CN(C)c1ccc(CNC(C(=O)c2ccccc2)c2ccccc2)cc1 (configuration not stated)	114% (inactive)
CCCCCC(C)(CC(=O)O)CC(=O)O	126% (inactive)
N#CC1(Nc2ccc3c4c(cccc24)CC3)CCCCC1	111% (inactive)
CC(O)COc1ccc(-c2ccccc2)cc1 (configuration not stated)	108% (inactive)
CC(=O)c1cc2c(cc1F)C(C)(C)CCC2(C)C	101% (inactive)
C[C@]12CC[C@@H]3c4ccc(OCC(=O)O)cc4CC[C@H]3[C@@H]1CCC2=O	101% (inactive)
O=C(c1ccc(O)cc1)c1ccc(O)cc1	111% (inactive)
CC[N+](C)(CC)CCO	108% (inactive)
CC(=O)OC1CC2C(C)(C)OC3CC(=O)OCC32C2CCC3(C)C(=CCC3c3ccoc3)C12C (configuration not stated)	93.8% (inactive)
N#CCCN(CCCN1CCOCC1)CN1C(=O)c2ccccc2C1=O	120% (inactive)
